Screens: PubChem BioAssay, National Center for Advancing Translational Sciences (NCATS)
Rows were chosen to be rich in hits. Some 7.3% of all compounds tested hit in one or more screens of this group.
FLuc counter = firefly luciferase modulation, counter-screen for miR-21 project | Potency, µM (titrated, usually from 57.5 µM), usual class: inhibitors | purified FLuc, Km substrates, luminescence inhibition | AID 588342 | 360,000 tested, 6.9% active | P08659; further: nearly all actives have a fitted effect of over 55% in size
Target sequence (P08659 whole entry, looked up): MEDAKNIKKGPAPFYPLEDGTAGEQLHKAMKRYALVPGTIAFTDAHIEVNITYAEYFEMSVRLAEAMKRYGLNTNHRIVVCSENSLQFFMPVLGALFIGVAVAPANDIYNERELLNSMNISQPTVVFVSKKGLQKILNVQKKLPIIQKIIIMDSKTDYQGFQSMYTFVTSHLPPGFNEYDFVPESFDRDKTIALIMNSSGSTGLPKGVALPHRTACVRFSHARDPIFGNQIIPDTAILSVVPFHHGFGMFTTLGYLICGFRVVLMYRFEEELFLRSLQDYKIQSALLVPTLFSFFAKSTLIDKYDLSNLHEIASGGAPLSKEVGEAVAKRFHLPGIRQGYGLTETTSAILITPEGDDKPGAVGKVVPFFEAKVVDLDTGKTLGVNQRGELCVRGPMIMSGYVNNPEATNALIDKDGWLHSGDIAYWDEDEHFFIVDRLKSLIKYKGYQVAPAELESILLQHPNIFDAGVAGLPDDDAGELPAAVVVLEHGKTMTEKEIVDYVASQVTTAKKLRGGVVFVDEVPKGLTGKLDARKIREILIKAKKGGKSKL
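Biochemical qHTS of compounds, final roughly 60 µM downward over six points, against 10 nM purified firefly luciferase using Km concentrations of substrates (10 uM D-luciferin, 10 uM ATP) in Tris acetate pH 7.5 buffer; luminescence output.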
SMN2 splice up = SMN2 splice variant enhancement; 210,000 tested, 2.8% active; AID 1458; HEK293 SMN2-luciferase splicing reporter, luminescence, 30-36 h; Potency, µM (highest dose often 46.1 µM), usual class: activators; further: nearly all actives have a fitted effect of over 55% in size
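HEK293 cells carry an SMN2 minigene-luciferase reporter in which exon 7 inclusion puts luciferase in frame. Cells were seeded at 2000 cells/well, attached for 10-12 hours, then exposed to compounds for 30-36 hours at 37C before ONE-Glo luminescence.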
Luc counter = Kinase-Glo luciferase inhibition (counter-screen); Q27757; AID 1379; Kinase-Glo luciferase, ATP luminescence, 8 min; Potency, µM (top dose mostly 38.3 µM), usual class: inhibitors; 200,000 tested, 0.28% active; further: nearly all actives have a fitted effect of over 60% in size
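Recombinant Kinase-Glo luciferase, 10 uM ATP (linear range), luciferin; imidazole pH 7.2 / KCl / MgCl2 / Tween / BSA buffer; 8 min RT; luminescence.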
Rab9 prom act = activators of Rab9 promoter. Huh7 Rab9 promoter-luciferase reporter, luminescence, 24 h. Potency, µM (titrated, usually from 9.22 µM), usual class: activators. 320,000 tested, 2.8% active. AID 485297; further: nearly all actives have a fitted effect of over 60% in size
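Huh7 cells stably carrying Rab9 promoter–luciferase reporter, plated 1500 cells/well, compound added after 2 h and incubated 24 h at 37 °C; luciferase luminescence then read after 10 min with detection reagent.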
NPC1 prom act = activators of NPC1 promoter; Huh7 NPC1 promoter luciferase reporter, 24 h; Potency, µM (series often up to 9.22 µM), usual class: activators; 320,000 tested, 2.4% active; further: nearly all actives have a fitted effect of over 60% in size
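Huh7 cells stably carrying NPC1 promoter–luciferase, plated in Opti-MEM with 10% FBS for 2 h, were exposed to compound in DMSO for 24 h at 37 °C; luciferase reagent was added for 10 min and luminescence read.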
ELG1 genotox = induces genotoxicity in HEK293T cells with luciferase-tagged ELG1; HEK293T ELG1-luciferase reporter, luminescence, 16 h; Potency, µM (series often up to 46 µM), actives largely listed as activators; 330,000 tested, 1.3% active; AID 504466; further: nearly all actives have a fitted effect of over 60% in size
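Step 1: seed 2,000 HEK293T ELG1-luciferase cells per well. Step 2: add compound or DMSO, incubate 16 hr at 37 °C. Step 3: ONE-Glo, 30 min at room temperature, read luminescence.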
Each line names hits and unclear results; the compound was inactive in the other large screens. The call rests on the fitted dose curve; in most records, active means well fitted curve in the direction sought with a large enough effect; inconclusive means small, poorly fitted or top-dose-only effect, or another doubt; inactive means no such curve, though single readings can be large; an effect the other way counts as inactive or inconclusive.

COc1cccc(Nc2ccccc2C(=O)O)c1	FLuc counter 27µM, SMN2 splice up inconclusive
COc1cc(C(=O)NC2CC(=O)N(c3cccc(F)c3)C2)cc(OC)c1OC (configuration not stated)	none (no result: SMN2 splice up, Luc counter, Rab9 prom act, NPC1 prom act, ELG1 genotox)
CCN(CC)c1ccc(/C=N/NC(=O)c2cc3ccccc3[nH]2)cc1	FLuc counter 12µM (no result: SMN2 splice up, Luc counter)
COc1ccc(C2CC(c3ccccc3)=NN2c2ccc(Cl)c(C(=O)O)c2)cc1 (configuration not stated)	FLuc counter 21µM (no result: SMN2 splice up)
Cc1cc(-c2ccccc2)nc(N/N=C/c2ccc(O)cc2)n1	FLuc counter 1.5µM (no result: SMN2 splice up, Luc counter)
COc1ccc(C2CC(c3ccc4ccccc4c3)=NN2C(=O)COC(=O)C2CCC(=O)N2)cc1 (configuration not stated)	FLuc counter 24µM, SMN2 splice up 14µM, Rab9 prom act 1.1µM, NPC1 prom act 1.6µM, ELG1 genotox inconclusive
CCN1CCN(c2ccc(NC(=O)c3ccccc3F)cc2Cl)CC1	FLuc counter inconclusive, SMN2 splice up 10µM, Rab9 prom act inconclusive, NPC1 prom act inconclusive, ELG1 genotox inconclusive
Nc1c(-c2ccc3c(c2)OCCO3)oc2ccccc2c1=O	FLuc counter 9.53µM, Rab9 prom act inconclusive, NPC1 prom act inconclusive, ELG1 genotox 10.3µM (no result: SMN2 splice up, Luc counter)
O=C(NN=C1CCCC1)c1cc(-c2ccc(F)cc2)nc2ccccc12	none
Cc1cccc(-n2nnc(C(=O)N3CCc4ccccc4C3)c2N)c1	FLuc counter 15µM
Cc1ccc2oc(C(=O)NCC(c3ccc(Cl)cc3)N3CCOCC3)c(C)c2c1 (configuration not stated)	none (no result: SMN2 splice up, Luc counter, Rab9 prom act, NPC1 prom act, ELG1 genotox)
COc1ccc2c(c1)c1c(c(=O)n(Cc3ccccc3)c(=O)n1Cc1ccccc1)n2C	none (no result: SMN2 splice up, Luc counter, Rab9 prom act, NPC1 prom act, ELG1 genotox)
CC(C)(C)NC(=O)c1sccc1C(=O)O	FLuc counter 15µM
NC(=O)C1CCN(c2ncnc3c(-c4ccccc4)nsc23)CC1	FLuc counter 11µM, Rab9 prom act 3.5µM, NPC1 prom act 3.5µM
CCc1ccc(NC(=O)c2cnn(-c3c(C)cccc3C)c2C2CCNCC2)cc1	none (no result: SMN2 splice up, Luc counter, Rab9 prom act, NPC1 prom act, ELG1 genotox)
c1ccc(CCNc2nc(-c3ccccn3)cs2)cc1	FLuc counter 6.7µM, SMN2 splice up inconclusive, Rab9 prom act 2µM, NPC1 prom act 3.5µM, ELG1 genotox inconclusive
Cc1cccc(NC(=O)c2n[nH]c([N+](=O)[O-])c2Br)c1C	FLuc counter 3.8µM, SMN2 splice up 10µM, Rab9 prom act 1µM, NPC1 prom act 0.79µM, ELG1 genotox inconclusive
Cc1ccccc1C(=O)Nc1ccc2nc3n(c(=O)c2c1)CCCC3	FLuc counter inconclusive (no result: SMN2 splice up, Luc counter)
COc1cccc(-c2noc(-c3cccs3)n2)c1	FLuc counter 2.13µM, SMN2 splice up 12.6µM, Rab9 prom act 1µM, NPC1 prom act inconclusive, ELG1 genotox 1.3µM
Nc1cccc(-c2nc3ccc(N)cc3s2)c1	FLuc counter 0.27µM, SMN2 splice up 13µM, Luc counter 13µM, Rab9 prom act inconclusive, NPC1 prom act inconclusive, ELG1 genotox inconclusive
COc1ccc(-c2nc(-c3ccncc3)no2)c(OC)c1	FLuc counter 0.953µM, Rab9 prom act 0.708µM, NPC1 prom act inconclusive, ELG1 genotox 2.91µM (no result: SMN2 splice up, Luc counter)
CCCc1ccc(-c2cc(N)n[nH]2)cc1	FLuc counter 7.6µM, Rab9 prom act inconclusive, NPC1 prom act inconclusive, ELG1 genotox 16µM
CC(=O)Nc1ccc(Nc2ccccc2)cc1	none (no result: SMN2 splice up, Luc counter)
CCCCCC(=O)NC(=S)Nc1ccc(N2CCCCC2)c(Cl)c1	none (no result: SMN2 splice up, Luc counter)
COc1ccc(C2CC(c3ccc4ccccc4c3)=NN2C(=O)CN2CCC(C(N)=O)CC2)cc1 (configuration not stated)	FLuc counter inconclusive, Rab9 prom act inconclusive
CCc1ccc(NC(=O)c2onc(C)c2Cl)cc1	FLuc counter 3.4µM, SMN2 splice up 14µM, Rab9 prom act 2µM, NPC1 prom act 2.5µM, ELG1 genotox 5.2µM
C=CCc1c(C)nc(-c2ccccc2)nc1Nc1ccc(O)cc1	none
COc1ccc(/C=C2\Oc3cc(OCC(=O)N4CCC[C@H]4C(=O)O)ccc3C2=O)c(OC)c1	FLuc counter 12µM (no result: SMN2 splice up, Luc counter)
Cc1noc(C(=O)Nc2ccc(C#N)cc2)c1Cl	none (no result: SMN2 splice up, Luc counter)
CCC(C)c1ccc(NC(=O)C2=CC=CN3CCS(=O)(=O)N=C23)cc1 (configuration not stated)	FLuc counter 2.13µM, Rab9 prom act inconclusive, ELG1 genotox inconclusive (no result: SMN2 splice up, Luc counter)
COC(=O)N1C2=C(c3ccccc3[C@@H]1CC(=O)Nc1ccc3ccc4cccc5ccc1c3c45)[C@@H]1C(=O)N(c3ccccc3)C(=O)[C@@H]1[C@H](C)C2	none (no result: FLuc counter, Rab9 prom act, NPC1 prom act, ELG1 genotox)
COc1ccccc1-c1cc(=O)c2cc(O)ccc2o1	none (no result: FLuc counter, SMN2 splice up, Rab9 prom act, NPC1 prom act, ELG1 genotox)
COc1ccc(-n2nc3ccc(NC(=O)c4c(OC)cccc4OC)cc3n2)cc1	FLuc counter inconclusive (no result: Luc counter, Rab9 prom act, NPC1 prom act, ELG1 genotox)
